# ChEMBL document CHEMBL1961873, “Compounds: GSK PKIS; Assays: Nanosyn kinase panel” (2012)
# What was measured:
# [1] = biological target: T1, Tyrosine-protein kinase receptor TYRO3 (Homo sapiens) (UniProt Q06418); settings: at 1 µM
# T1 sequence (whole entry): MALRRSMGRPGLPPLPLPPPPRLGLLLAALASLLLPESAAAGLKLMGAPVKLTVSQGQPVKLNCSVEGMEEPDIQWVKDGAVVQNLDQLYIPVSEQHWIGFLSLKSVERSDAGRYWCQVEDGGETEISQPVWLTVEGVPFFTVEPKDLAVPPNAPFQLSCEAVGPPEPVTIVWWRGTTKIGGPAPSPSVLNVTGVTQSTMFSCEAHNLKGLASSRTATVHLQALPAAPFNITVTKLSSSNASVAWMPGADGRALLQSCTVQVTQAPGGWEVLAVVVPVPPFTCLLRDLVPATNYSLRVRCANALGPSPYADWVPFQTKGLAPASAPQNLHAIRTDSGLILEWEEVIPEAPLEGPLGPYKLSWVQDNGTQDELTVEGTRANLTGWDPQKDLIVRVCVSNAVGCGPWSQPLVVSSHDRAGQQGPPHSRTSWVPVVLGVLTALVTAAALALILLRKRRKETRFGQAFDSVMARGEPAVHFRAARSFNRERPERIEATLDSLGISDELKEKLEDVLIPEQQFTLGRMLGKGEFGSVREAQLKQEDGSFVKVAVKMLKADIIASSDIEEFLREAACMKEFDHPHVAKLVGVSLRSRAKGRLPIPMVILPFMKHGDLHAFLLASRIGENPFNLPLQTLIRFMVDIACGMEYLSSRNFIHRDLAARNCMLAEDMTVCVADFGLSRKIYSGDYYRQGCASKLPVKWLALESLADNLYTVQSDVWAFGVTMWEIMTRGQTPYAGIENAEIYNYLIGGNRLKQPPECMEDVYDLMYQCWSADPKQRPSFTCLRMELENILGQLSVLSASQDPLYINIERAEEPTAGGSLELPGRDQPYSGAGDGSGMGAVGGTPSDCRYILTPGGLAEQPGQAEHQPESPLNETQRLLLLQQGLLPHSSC
# [2] = biological target: Tyrosine-protein kinase Yes (Homo sapiens) (UniProt P07947); settings: at 0.1 µM
# Tyrosine-protein kinase Yes (Homo sapiens), sequence (P07947 2-543 limits assumed): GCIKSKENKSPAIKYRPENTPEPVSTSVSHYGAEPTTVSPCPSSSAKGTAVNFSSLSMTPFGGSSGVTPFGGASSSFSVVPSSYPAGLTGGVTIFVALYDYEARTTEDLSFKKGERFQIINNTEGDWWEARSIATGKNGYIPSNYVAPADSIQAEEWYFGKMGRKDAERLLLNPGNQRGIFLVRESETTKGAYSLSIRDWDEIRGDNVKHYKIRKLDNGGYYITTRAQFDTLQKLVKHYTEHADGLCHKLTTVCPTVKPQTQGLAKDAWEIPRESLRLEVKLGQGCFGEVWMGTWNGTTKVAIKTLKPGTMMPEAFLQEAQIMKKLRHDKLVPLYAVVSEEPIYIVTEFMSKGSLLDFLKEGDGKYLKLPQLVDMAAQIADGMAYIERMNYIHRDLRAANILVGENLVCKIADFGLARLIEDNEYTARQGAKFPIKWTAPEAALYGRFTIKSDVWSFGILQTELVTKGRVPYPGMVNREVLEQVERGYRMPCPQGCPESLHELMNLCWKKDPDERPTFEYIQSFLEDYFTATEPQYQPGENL
# [3] = biological target: Tyrosine-protein kinase Yes (Homo sapiens) (UniProt P07947); settings: at 1 µM
# [4] = biological target: T2, Tyrosine-protein kinase ZAP-70 (Homo sapiens) (UniProt P43403); settings: at 0.1 µM
# T2 sequence (whole entry): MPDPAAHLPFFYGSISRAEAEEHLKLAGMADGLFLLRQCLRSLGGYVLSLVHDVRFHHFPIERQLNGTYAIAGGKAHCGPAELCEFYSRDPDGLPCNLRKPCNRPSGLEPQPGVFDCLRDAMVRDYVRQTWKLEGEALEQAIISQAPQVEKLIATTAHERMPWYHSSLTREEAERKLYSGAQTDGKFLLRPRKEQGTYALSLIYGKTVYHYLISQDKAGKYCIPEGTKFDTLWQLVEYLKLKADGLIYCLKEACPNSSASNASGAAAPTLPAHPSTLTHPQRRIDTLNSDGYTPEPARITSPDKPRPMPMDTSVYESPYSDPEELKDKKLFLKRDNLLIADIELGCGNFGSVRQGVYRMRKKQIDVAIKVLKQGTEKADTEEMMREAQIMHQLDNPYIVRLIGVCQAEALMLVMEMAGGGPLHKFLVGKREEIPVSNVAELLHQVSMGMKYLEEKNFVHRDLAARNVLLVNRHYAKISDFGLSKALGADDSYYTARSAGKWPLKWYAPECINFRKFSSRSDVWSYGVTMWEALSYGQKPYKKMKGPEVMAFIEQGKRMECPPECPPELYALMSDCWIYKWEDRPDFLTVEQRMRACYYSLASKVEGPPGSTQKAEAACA
# [5] = biological target: T2, Tyrosine-protein kinase ZAP-70 (Homo sapiens); settings: at 1 µM
# [6] = biological target: Serine/threonine-protein kinase B-raf (Homo sapiens) (UniProt P15056); settings: at 0.1 µM
# Serine/threonine-protein kinase B-raf (Homo sapiens), sequence (P15056 whole entry): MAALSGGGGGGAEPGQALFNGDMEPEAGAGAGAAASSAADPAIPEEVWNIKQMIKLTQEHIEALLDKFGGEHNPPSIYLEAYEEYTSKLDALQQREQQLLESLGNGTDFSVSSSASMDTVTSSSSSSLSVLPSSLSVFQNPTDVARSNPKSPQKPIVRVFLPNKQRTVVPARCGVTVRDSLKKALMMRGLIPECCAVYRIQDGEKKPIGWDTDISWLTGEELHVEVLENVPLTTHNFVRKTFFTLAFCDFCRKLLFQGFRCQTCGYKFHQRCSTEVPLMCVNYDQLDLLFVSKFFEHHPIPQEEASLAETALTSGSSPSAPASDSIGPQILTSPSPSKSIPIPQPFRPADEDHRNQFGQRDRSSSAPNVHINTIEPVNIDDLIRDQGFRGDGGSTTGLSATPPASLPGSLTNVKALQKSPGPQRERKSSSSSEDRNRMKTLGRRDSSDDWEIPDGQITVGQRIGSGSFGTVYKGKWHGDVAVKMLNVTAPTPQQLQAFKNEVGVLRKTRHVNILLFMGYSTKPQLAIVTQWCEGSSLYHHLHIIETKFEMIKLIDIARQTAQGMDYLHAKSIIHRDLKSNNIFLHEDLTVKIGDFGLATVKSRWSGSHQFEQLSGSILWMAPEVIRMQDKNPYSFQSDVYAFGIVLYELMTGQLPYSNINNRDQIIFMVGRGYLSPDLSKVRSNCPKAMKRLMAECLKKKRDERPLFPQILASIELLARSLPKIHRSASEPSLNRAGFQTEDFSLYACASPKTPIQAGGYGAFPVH
# [7] = biological target: Serine/threonine-protein kinase B-raf (Homo sapiens) (UniProt P15056); settings: at 1 µM
# [8] = system: Serine/threonine-protein kinase B-raf (Homo sapiens), P15056 [V600E]; settings: at 0.1 µM
# Serine/threonine-protein kinase B-raf (Homo sapiens), P15056 [V600E], sequence (P15056 whole entry V600E): as the sequence (P15056 whole entry) above, with V600E counted along it
# [9] = system: Serine/threonine-protein kinase B-raf (Homo sapiens), P15056 [V600E]; settings: at 1 µM
# [10] = biological target: RAF proto-oncogene serine/threonine-protein kinase (Homo sapiens) (UniProt P04049); settings: at 0.1 µM
# RAF proto-oncogene serine/threonine-protein kinase (Homo sapiens), sequence (P04049 whole entry): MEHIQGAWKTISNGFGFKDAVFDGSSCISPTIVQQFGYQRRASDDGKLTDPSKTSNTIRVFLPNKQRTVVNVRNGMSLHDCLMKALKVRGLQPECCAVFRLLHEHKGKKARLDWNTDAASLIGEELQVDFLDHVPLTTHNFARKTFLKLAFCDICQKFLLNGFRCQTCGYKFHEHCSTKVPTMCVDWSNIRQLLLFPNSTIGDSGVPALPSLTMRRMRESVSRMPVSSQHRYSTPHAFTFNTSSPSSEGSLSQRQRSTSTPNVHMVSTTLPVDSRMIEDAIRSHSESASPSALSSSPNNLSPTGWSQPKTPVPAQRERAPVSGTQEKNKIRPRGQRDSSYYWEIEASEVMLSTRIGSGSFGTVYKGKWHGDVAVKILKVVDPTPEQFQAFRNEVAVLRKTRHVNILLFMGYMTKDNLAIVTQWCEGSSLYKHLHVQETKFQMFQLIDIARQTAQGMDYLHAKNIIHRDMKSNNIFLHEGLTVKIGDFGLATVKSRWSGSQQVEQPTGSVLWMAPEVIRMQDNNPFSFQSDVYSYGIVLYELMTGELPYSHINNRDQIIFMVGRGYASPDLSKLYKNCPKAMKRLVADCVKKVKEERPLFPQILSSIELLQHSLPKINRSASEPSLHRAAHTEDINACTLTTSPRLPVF
# [11] = biological target: RAF proto-oncogene serine/threonine-protein kinase (Homo sapiens) (UniProt P04049); settings: at 1 µM
# [12] = biological target: T3, Interleukin-1 receptor-associated kinase 4 (Homo sapiens) (UniProt Q9NWZ3); settings: at 0.1 µM
# T3 sequence (whole entry): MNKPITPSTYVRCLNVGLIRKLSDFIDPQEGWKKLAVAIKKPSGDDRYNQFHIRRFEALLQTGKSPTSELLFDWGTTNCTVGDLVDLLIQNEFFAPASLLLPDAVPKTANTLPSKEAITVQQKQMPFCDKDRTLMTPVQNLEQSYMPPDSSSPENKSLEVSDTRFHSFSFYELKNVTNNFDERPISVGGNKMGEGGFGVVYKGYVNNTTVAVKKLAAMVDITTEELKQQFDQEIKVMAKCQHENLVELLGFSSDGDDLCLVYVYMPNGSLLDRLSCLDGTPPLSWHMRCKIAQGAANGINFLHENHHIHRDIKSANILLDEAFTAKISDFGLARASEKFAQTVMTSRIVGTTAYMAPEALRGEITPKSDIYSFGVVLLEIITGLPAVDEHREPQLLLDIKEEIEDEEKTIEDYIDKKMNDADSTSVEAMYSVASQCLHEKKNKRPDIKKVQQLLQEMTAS
# [13] = biological target: T3, Interleukin-1 receptor-associated kinase 4 (Homo sapiens); settings: at 1 µM
# [14] = biological target: Leucine-rich repeat serine/threonine-protein kinase 2 (Homo sapiens) (UniProt Q5S007); settings: at 0.1 µM
# Leucine-rich repeat serine/threonine-protein kinase 2 (Homo sapiens), sequence (Q5S007 whole entry): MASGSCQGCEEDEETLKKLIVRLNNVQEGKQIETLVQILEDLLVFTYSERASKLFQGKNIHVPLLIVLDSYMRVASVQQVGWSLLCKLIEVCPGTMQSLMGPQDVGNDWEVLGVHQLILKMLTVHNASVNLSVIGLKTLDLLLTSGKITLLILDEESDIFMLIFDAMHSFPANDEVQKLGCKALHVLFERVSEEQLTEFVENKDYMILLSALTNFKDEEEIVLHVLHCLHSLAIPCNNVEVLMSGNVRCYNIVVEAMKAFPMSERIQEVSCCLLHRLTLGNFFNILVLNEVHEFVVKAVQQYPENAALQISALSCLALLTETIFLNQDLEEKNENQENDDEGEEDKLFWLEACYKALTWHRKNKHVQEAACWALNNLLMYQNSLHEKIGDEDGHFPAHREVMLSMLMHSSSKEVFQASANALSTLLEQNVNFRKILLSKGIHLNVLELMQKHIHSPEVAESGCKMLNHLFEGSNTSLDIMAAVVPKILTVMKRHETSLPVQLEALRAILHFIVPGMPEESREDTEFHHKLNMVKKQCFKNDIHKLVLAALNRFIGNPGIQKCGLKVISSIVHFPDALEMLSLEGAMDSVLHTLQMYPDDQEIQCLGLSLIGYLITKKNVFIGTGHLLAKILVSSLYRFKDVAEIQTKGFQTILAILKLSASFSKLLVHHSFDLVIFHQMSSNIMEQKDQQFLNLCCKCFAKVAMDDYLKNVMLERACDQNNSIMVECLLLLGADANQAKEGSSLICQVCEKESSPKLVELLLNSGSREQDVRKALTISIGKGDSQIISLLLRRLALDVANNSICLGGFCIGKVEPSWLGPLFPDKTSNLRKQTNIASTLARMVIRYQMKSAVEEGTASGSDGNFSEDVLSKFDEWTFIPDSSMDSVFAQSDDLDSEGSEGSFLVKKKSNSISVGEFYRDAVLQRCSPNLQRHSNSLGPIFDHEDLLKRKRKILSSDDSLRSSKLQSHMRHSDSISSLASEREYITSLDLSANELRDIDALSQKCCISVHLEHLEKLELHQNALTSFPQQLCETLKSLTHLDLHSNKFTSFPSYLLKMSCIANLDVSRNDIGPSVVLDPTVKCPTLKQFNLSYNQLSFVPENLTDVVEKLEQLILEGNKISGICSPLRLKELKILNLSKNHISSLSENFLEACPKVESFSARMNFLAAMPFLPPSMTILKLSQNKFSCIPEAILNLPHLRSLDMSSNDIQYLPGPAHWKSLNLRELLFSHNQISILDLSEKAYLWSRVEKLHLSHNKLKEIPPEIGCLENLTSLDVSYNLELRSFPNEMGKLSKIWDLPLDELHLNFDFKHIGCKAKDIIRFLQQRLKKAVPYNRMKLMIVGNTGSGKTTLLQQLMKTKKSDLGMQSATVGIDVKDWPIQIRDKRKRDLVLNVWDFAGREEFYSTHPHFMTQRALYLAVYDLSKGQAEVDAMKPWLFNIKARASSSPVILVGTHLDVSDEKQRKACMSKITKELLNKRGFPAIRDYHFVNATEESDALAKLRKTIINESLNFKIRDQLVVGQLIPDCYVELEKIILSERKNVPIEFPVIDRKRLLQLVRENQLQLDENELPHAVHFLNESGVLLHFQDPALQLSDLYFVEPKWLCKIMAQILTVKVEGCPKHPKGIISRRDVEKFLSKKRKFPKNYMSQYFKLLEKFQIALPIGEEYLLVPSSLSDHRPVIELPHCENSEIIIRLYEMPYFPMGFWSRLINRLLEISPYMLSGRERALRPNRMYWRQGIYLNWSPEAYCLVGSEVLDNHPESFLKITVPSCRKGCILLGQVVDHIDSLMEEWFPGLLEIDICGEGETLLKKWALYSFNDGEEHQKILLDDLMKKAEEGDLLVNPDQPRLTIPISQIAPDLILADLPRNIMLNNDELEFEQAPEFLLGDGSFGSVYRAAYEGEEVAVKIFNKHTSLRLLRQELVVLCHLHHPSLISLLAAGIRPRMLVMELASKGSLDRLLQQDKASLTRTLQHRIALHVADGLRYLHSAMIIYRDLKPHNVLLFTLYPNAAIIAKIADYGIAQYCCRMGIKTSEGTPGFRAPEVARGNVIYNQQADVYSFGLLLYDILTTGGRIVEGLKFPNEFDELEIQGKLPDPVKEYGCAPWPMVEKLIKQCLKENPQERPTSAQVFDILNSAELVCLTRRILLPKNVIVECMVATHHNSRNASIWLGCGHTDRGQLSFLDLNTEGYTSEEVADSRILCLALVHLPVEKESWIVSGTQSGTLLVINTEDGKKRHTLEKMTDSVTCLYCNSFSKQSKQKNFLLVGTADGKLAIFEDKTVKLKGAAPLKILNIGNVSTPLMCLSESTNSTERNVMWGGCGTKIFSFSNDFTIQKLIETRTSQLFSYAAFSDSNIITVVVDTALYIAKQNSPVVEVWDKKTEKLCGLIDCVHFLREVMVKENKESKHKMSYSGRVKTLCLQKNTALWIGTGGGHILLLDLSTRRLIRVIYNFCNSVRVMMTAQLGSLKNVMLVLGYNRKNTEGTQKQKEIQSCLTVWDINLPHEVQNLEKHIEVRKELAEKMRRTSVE
# [15] = biological target: Leucine-rich repeat serine/threonine-protein kinase 2 (Homo sapiens) (UniProt Q5S007); settings: at 1 µM
# [16] = system: Leucine-rich repeat serine/threonine-protein kinase 2 (Homo sapiens), Q5S007 [G2019S]; settings: at 0.1 µM
# Leucine-rich repeat serine/threonine-protein kinase 2 (Homo sapiens), Q5S007 [G2019S], sequence (Q5S007 whole entry G2019S): as the sequence (Q5S007 whole entry) above, with G2019S counted along it
# [17] = system: Leucine-rich repeat serine/threonine-protein kinase 2 (Homo sapiens), Q5S007 [G2019S]; settings: at 1 µM
SMILES,inhibition [1] [%],inhibition [2] [%],inhibition [3] [%],inhibition [4] [%],inhibition [5] [%],inhibition [6] [%],inhibition [7] [%],inhibition [8] [%],inhibition [9] [%],inhibition [10] [%],inhibition [11] [%],inhibition [12] [%],inhibition [13] [%],inhibition [14] [%],inhibition [15] [%],inhibition [16] [%],inhibition [17] [%]
OCc1ccc(-c2nc(-c3ccccn3)c(-c3ccc4c(c3)OCO4)[nH]2)cc1,1.02,1.58,-0.01,1.4,0.81,5.65,7.13,6.24,7.48,-1.74,-7.97,-4.02,2.42,4.19,6.97,5.62,9.65
Oc1cccc(-c2nc(-c3ccccc3)[nH]c2-c2ccncc2)c1,9.74,4.12,21.9,3.06,3.35,14.5,30,12.8,28.9,1.16,12.2,-4.12,2.23,4.13,8.56,4.27,8.9
COc1cc2ncnc(Nc3ccc4c(cnn4Cc4ccccc4)c3)c2cc1OC,12.6,39.4,79.9,-3.74,2.96,3.75,3.3,2.5,1.8,0.11,-1.93,0.58,1.32,3.78,14.3,6.86,13.8
Nc1nccc(-c2c(-c3ccc(F)cc3)nn3cc(C(F)(F)F)ccc23)n1,1.24,0.91,1.92,-0.68,-1.16,0.06,0.3,0.14,-0.28,-3.59,-7.59,0.57,0.46,6.4,7.9,6.54,5.03
COc1cccc(-n2ncc3c(N/N=C/c4ccc(C)cc4)ncnc32)c1,4.49,4.03,13.8,3.63,11,7.21,11.2,4.78,6.08,7.72,0.4,2.16,4.05,10.2,18.8,11.3,27.9
Cc1ccc(NC(=O)CC2CC2)cc1-c1ccc(C(=O)NCC2CC2)cc1,4.65,1.53,2.46,-0.2,2.11,4.43,6.22,4.33,4.96,3.39,2.03,-2.97,2.2,2.09,7.62,3.23,6.82
CCS(=O)(=O)c1ccc(OC)c(Nc2ncc(-c3cccc(OC)c3)o2)c1,40.6,34.5,80.2,-1.53,-2.95,1.82,5.54,1.52,4.88,5.24,-3.45,-4.04,2.08,5.57,20.2,7.7,42.6
Cc1cc(O)cc(C)c1/C=C/c1cncc(C(=O)N(C)C)c1,2.81,0.44,1.22,1.81,2.36,3.04,3.56,4.11,3.14,6.23,-5.4,-1.62,2.21,4.81,7.82,3.29,7.6
CCOc1nccc2c1nc(-c1nonc1N)n2CC,5.64,2.27,6.31,2.73,1.9,2.88,2.64,3.44,2.45,-1.34,1.42,-2.37,1.89,3.98,8.96,5.55,11.8
COc1cc(Nc2nccc(-c3cnn4ncccc34)n2)cc(OC)c1,14.9,9.16,39.8,4.5,14.2,3.83,28.9,4.91,28.7,-0.8,10.1,5.71,18.6,18.7,24.4,22.1,62.9
CN(C)c1cc2c(Nc3ccc4c(cnn4Cc4ccccc4)c3)ncnc2cn1,7.51,13.5,49.8,2.63,5.85,3.72,3.71,4.74,4.34,1.64,7.17,3.11,1.57,3.31,9.07,3.44,8.03
[O-][S+]1CCN(Cc2ccc(-c3ccc4ncnc(Nc5ccc(OCc6ccccc6)c(Cl)c5)c4c3)o2)CC1,2.86,6.47,39.1,-3.44,1.8,3.08,3.86,2.34,3.29,-1.87,-0.7,0.32,0.82,1.07,2.89,4.21,4.96
CCS(=O)(=O)c1ccc(OC)c(Nc2nccc(N(C)c3ccc4c(C)n[nH]c4c3)n2)c1,7.2,29.3,73.9,0.81,2.48,6.4,8.1,5.33,5.98,1.8,3.08,1.47,1.99,5.36,22.5,8.48,27.3
O=C1Nc2ccccc2/C1=C/Nc1ccc2[nH]c(=O)[nH]c2c1,21.6,6.92,27.2,3.11,7.45,9.63,10.4,8.7,8.75,0.68,-0.47,2.93,2.88,3.06,14.1,6.22,35
